Data published in PubChem BioAssay AID720706 (Broad Institute, 2013).
Where “and” joins values, the source holds several entries; their conditions need not be identical. Equal values may be shown once. In all, about 350,000 compounds went through this assay and about 5,500 (1.6%) were called active.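 The calls were made as follows: active = significant combined selectivity score with lowered wild-type GFP, culture density cut under 30%, mutant RFP and density less affected; inactive = any of these conditions unmet.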 Shown is part of a subset that was picked to be rich in actives.

assay: GFP drop in mixed WT/humanized-ribosome E. coli culture – GFP/RFP fluorescence, OD600, single point, bacterial rRNA inhibitor project, primary screen (AID 720706); settings: E. coli WT GFP vs humanized-ribosome RFP mutants, 24 h; GFP signal change (wild-type ribosome): stronger effect = lower value, DMSO median 0, no signal -100; OD600 change: measured here: OD600 growth, DMSO median 0, no signal -100; RFP signal change: measured here: RFP humanized mutant strains, DMSO median 0, no signal -100, concentration not given here

| Compound | GFP signal change (wild-type ribosome) | OD600 change | RFP signal change |
| --- | --- | --- | --- |
| C[C@H](CO)N1C[C@H](C)[C@@H](CN(C)Cc2ccccc2)Oc2c(NC(=O)CCCCCC(=O)Nc3ccccc3N)cccc2C1=O | -10% (inactive) | -16.3% | 2.5% |
| O=C(CC1CC1)N1[C@@H](CO)[C@@H](c2ccccc2)C12CN(S(=O)(=O)c1ccccc1)C2 | -0.794% (inactive) | 0.08% | 4.17% |
| COc1ccccc1-c1ccc([C@@H]2C[C@H]3[C@H](CON3C)CN2S(=O)(=O)c2cc(Cl)cc(Cl)c2)cc1 | 6.53% (inactive) | 14.8% | -4.58% |
| O=C(NNC(=O)c1ccc2ccccc2c1)c1ccc(Cl)cc1 | 2.13% (inactive) | 11.3% | -2.59% |
| O=C(COC(=O)c1ccc(Br)o1)NC12CC3CC(CC(C3)C1)C2 | -10.7% (inactive) | -7.12% | 2.74% |
| Cn1c(SCC(=O)N2CCCCC2)nc2c(c1=O)SCC2 | 5.14% (inactive) | -0.579% | -0.99% |
| CN1c2ccc(-c3ccc(C#N)cc3)cc2[C@@H]2[C@@H](CCN2C(=O)C2CCCCC2)[C@H]1CO | -6.99% (inactive) | -10.9% | 6.2% |
| C[C@@H]1CN([C@@H](C)CO)C(=O)CCCn2nncc2CO[C@H]1CN(C)Cc1ccc(C(F)(F)F)cc1 | -3.59% (inactive) and 7.37% (inactive) | -1.83% and 9.18% | 2.44% and -0.538% |
| Cc1cccc(NC(=O)CCn2c(=O)oc3ccccc32)c1 | 3.5% (inactive) | 2.74% | -1.45% |
| CCn1c(SCC(=O)Nc2nccs2)nnc1-c1ccco1 | 10.8% (inactive) | 0.14% | 0.233% |
| FC(F)(F)Oc1ccc(NC(=S)NCc2ccccc2)cc1 | -56.8% (inactive) | -77.1% | -19.9% |
| COc1ccc(N2CCN(C(=O)CCSCc3ccccc3F)CC2)cc1 | -33% (active) | -17.7% | -1.41% |
| COc1ccc(C#Cc2ccc([C@H]3[C@H]4CN(C(=O)c5cccnc5)CC(=O)N4[C@H]3CO)cc2)cc1 | 0.302% (inactive) | -5.28% | 2.11% |
| Cc1ccc(S(=O)(=O)N(C)C[C@@H]2Oc3c(NS(=O)(=O)c4ccc(F)cc4)cccc3C(=O)N([C@@H](C)CO)C[C@H]2C)cc1 | -1.93% (inactive) | 3.45% | 0.647% |
| CCCNC(=O)N1CC(=O)N2[C@H](C1)[C@@H](c1ccc(C#Cc3ccccc3)cc1)[C@@H]2CO | -41.7% (inactive) | -70.4% | -0.11% |
| CC(C)(C)C(=O)OCc1nc(-c2ccc(O)c(O)c2)cs1 | -25.8% (active) | -12.7% | -1.12% |
| Cc1cc(Nc2ccc(Br)cc2)nc2ccccc12 | -50.8% (active) | -41% | -13.6% |
| COc1cccc(/C=C/C(=O)Nc2ccc3c(c2)OCCO3)c1 | -29.5% (active) | -2.39% | 4.27% |
| COc1ccc(C(=O)CC(=O)c2ccc(C)cc2)c(O)c1 | -49% (inactive) | -75.2% | -24.9% |
| CSc1ccc(CN(C)CC(=O)NCc2ccc(F)cc2)cc1 | -30.9% (active) | -24.5% | -8.04% |
| NNC(=O)c1cnn(-c2ccccc2)c1C(F)(F)F | 5.13% (inactive) | 9.29% | -0.665% |
| CO[C@H]1CN(C)C(=O)c2ccc(NC(=O)c3ccccc3F)cc2OC[C@H](C)N(C(=O)c2ccccc2F)C[C@H]1C | -0.558% (inactive) | -1.65% | 0.417% |
| C=CCC1(C#N)C(=S)NC(C)=C(C(=O)OCC)C1c1ccccc1 (stereo unspecified) | -26.3% (active) | -19.2% | -3.7% |

| Compound | GFP signal change (wild-type ribosome) | OD600 change | RFP signal change |
| --- | --- | --- | --- |
| Cc1nn(-c2ccccc2)c(Cl)c1/C=C/C(=O)c1ccc(O)cc1 | -25.9% (active) | -19.6% | -0.656% |
| COc1cccc(C(=O)N2C[C@@H]3[C@H](c4ccccc42)[C@H](CO)N3Cc2ccccc2F)c1 | -8.84% (inactive) | -21.6% | 1.94% |
| CCCN(C)C[C@H]1OCCCC[C@H](C)Oc2ccc(NS(=O)(=O)c3ccc(C)cc3)cc2C(=O)N([C@@H](C)CO)C[C@H]1C | -0.746% (inactive) | -1.7% | -0.147% |
| CCOC(=O)N1CCN(C(=O)c2ccccc2N(Cc2ccccc2)S(=O)(=O)c2ccc(OC)cc2)CC1 | -25.8% (active) | -20.1% | 0.913% |
| CCc1c(N=O)c(-c2ccccc2)n(O)[n+]1[O-] | -18.1% (active) | 0.75% | -2.88% |
| C[C@@H]1CN([C@H](C)CO)C(=O)c2cc(NC(=O)Cn3cnnn3)ccc2O[C@@H]1CN(C)Cc1ccc(C(F)(F)F)cc1 | -1.05% (inactive) | -5.5% | -0.189% |
| N#Cc1ccc(-c2ccc([C@H]3[C@H](CO)N4C(=O)CN(C(=O)Cc5ccccc5)C[C@@H]34)cc2)cc1 | -1.02% (inactive) | -2.88% | -0.285% |
| O=C(NNC(=S)NC1CC2CCC1C2)c1ccc(Cl)cc1 (stereo unspecified) | -24.6% (active) | -6.95% | -4.4% |
| O=C(NCC[C@H]1CC[C@H](NC(=O)C2CC2)[C@@H](CO)O1)c1cc(Cl)cc(Cl)c1 | -1.63% (inactive) | -6.47% | -0.371% |
| COc1ccc(S(=O)(=O)N2CCCCCC2)cc1C(=O)N(C)Cc1cccc(OC)c1OC | -11.5% (inactive) | -16.8% | 3.6% |
| C[C@@H]1CN([C@@H](C)CO)C(=O)c2cc(N(C)C)ccc2O[C@@H](C)CCCCO[C@@H]1CN(C)C(=O)CCC(F)(F)F | -1.52% (inactive) | -0.235% | 1.42% |
| O=C(NCCc1c[nH]c2ccccc12)c1cc2ccccc2oc1=O | -5% (inactive) | 0.635% | -0.892% |
| O=C(C1CCC1)N1CC2(C1)[C@H](c1ccccc1)[C@H](CO)N2Cc1nccs1 | 2.78% (inactive) | 3.6% | -2.04% |
| Cn1nc(-c2ccc(Cl)cc2)c2cc(C(=O)NCc3ccco3)sc21 | -29.9% (inactive) | -25.9% | -16.6% |
| O=C(CC1CC1)N1[C@@H](CO)[C@H](c2ccccc2)C12CN(Cc1cccnc1)C2 | 1.16% (inactive) | -2.09% | 1.37% |
| CC(C)NC(=O)N(C)C[C@@H]1Oc2ccc(NC(=O)CCCCCC(=O)Nc3ccccc3N)cc2C(=O)N([C@@H](C)CO)C[C@H]1C | 1.03% (inactive) | -8.13% | -0.166% |
| CN(C)C(=O)c1ccc(-c2ccccc2[C@H]2[C@@H](CO)N(C(=O)C3CCCCC3)[C@H]2C#N)cc1 | -3.32% (inactive) | 0.601% | -4.88% |
| COc1ccc(Cn2c(-c3ccc(Cl)cc3)c[n+]3ccccc23)cc1 | -31.8% (active) | -12.7% | 10% |
| Cc1ccc(C(=O)Nc2ccccc2-c2ccccc2)cc1S(=O)(=O)Nc1ccccc1 | -14.3% (inactive) | -30.9% | -8.24% |
| C/C=C/c1cnc2c(c1)C(=O)N([C@H](C)CO)C[C@H](C)[C@@H](CN(C)CC1CCOCC1)O2 | 7.65% (inactive) | 16.9% | -1.32% |
| O=C(Nc1ccc(Cl)c(Cl)c1)c1ccccc1NC(=O)C1CC=CCC1C(=O)O (stereo unspecified) | -35.4% (inactive) | -49.6% | -4.13% |
| O=C(c1cccs1)N(Cc1cc2ccccc2[nH]c1=O)CC1CCCO1 (stereo unspecified) | -0.275% (inactive) | -2.27% | -1.32% |
| COc1ccccc1NC(=O)N[C@H]1CC[C@@H](CC(=O)NCc2ccc(Cl)c(Cl)c2)O[C@H]1CO | -9.75% (inactive) | -22.7% | 1.88% |

| Compound | GFP signal change (wild-type ribosome) | OD600 change | RFP signal change |
| --- | --- | --- | --- |
| O=C1[C@H](Cc2ccc(C(F)(F)F)cc2)CCn2nncc2COC[C@@H]2CCCCN12 | -1.75% (inactive) | -2.21% | -0.899% |
| COc1ccc2c3c([nH]c2c1)[C@@H](CO)N(C(C)=O)CC31CCN(Cc2ccccc2Cl)CC1 | -2.42% (inactive) | -9.54% | 4.49% |
| COc1ccc(S(=O)(=O)N(C)C[C@@H]2Oc3ccc(NC(=O)CCC(F)(F)F)cc3C(=O)N([C@@H](C)CO)C[C@@H]2C)cc1 | 2.48% (inactive) | 3.34% | -0.798% |
| C[C@H](CO)N1C[C@H](C)[C@H](CN(C)Cc2ccncc2)Oc2ccc(NC(=O)Nc3ccc(F)cc3)cc2C1=O | 0.717% (inactive) | -2.2% | -2.45% |
| COc1cc(/C=C/C(=O)OCC(=O)c2ccccc2)cc(OC)c1OC | -32.8% (inactive) | -28.1% | -5.92% |
| S=C(Nc1ccc(Cl)cc1Cl)N1CCCC1 | -29.6% (active) | 3.51% | -5.19% |
| C[C@@H]1CN([C@@H](C)CO)C(=O)c2cc(NS(=O)(=O)c3cn(C)cn3)ccc2O[C@@H]1CN(C)Cc1ccc(C(=O)Nc2ccccc2N)cc1 | 5.78% (inactive) | 6.33% | 3.25% |
| O=C(C[C@H]1CC[C@@H](NC(=O)Cc2ccccn2)[C@H](CO)O1)NCCc1ccccc1 | -0.355% (inactive) | -12% | -1.51% |
| C=CCn1c(CCc2ccc(OC(C)C)cc2)n[nH]c1=S | -0.285% (inactive) | -0.525% | 1.11% |
| CCCNC(=O)C[C@@H]1CC[C@H]2[C@@H](COc3ccc(NC(=O)C4CCCC4)cc3C(=O)N2C)O1 | 2.97% (inactive) | 3.62% | 0.145% |
| COc1cccc(NC(=O)CN(C)C(=O)c2cc(C3CC3)nn2-c2ccccc2)c1 | -29.5% (inactive) | -27.8% | -7.04% |
| CCC(=O)N(C)C[C@@H]1Oc2ncc(-c3ccccc3OC)cc2C(=O)N([C@@H](C)CO)C[C@@H]1C | -1.63% (inactive) | 0.66% | 1.16% |
| O=C(NCC1CC1)[C@@H]1[C@@H](CO)[C@@H]2Cn3c(ccc(-c4ccncc4)c3=O)[C@H]1N2Cc1nccs1 | 2.96% (inactive) | 4.86% | -1.83% |
| COc1ccccc1C(=O)NCCn1cc(SCC(=O)NCc2ccco2)c2ccccc21 | -24.1% (active) | -15.6% | 1.51% |
| COC(=O)c1c(C(=O)OC)c2n(c1C)CCS2 | -22.3% (active) | -9.31% | -5.79% |
| CC1CN(C(=S)Nc2ccc(Br)cc2Cl)CC(C)O1 (stereo unspecified) | 0.789% (inactive) | 0.865% | -2.8% |
| Cc1noc(C)c1NC(=O)N(C)C[C@@H]1Oc2ccc(NC(=O)CCN3CCOCC3)cc2CC(=O)N([C@H](C)CO)C[C@@H]1C | -0.675% (inactive) | 4.65% | -1.87% |
| C=CCN(c1ccccc1C(=O)NCC(=O)OCC)S(=O)(=O)c1ccc(C)cc1 | 5.68% (inactive) | -1.3% | 1.08% |
| O=C(/C=C/c1ccc2c(c1)OCCO2)c1ccc(O)cc1 | -19.8% (active) | -11.6% | 6.75% |
| CC(C)c1ccc(NS(=O)(=O)c2cn(C)c(=O)n(C)c2=O)cc1 | 4.95% (inactive) | 14.4% | -3.23% |
| C[C@@H]1CN([C@@H](C)CO)C(=O)c2cc(NC(=O)CCCN(C)C)ccc2O[C@@H](C)CCCCO[C@H]1CN(C)C(=O)Nc1cccc2ccccc12 | -3.48% (inactive) | -7.41% | 4.52% |
